SKKanGAS inh: S. pyogenes SKKanGAS growth inhibitors in kanamycin, primary screen, streptokinase expression inhibitor project, SKKanGAS strain, BacTiter-Glo luminescence | 6 h | inhibition, % at 7.5 µM | 1.3% of 300,000 active | AID 1662, 2009;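 active = mean replicate score, as percent of positive control median, at least 50; inconclusive = mean below 50 but one replicate at or above 50; inactive = mean and every replicate below 50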;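 note: strain carries kanamycin resistance gene driven by streptokinase promoter and grows in 40 µg/ml kanamycin; loss of luminescence reflects streptokinase promoter inhibition or plain growth inhibition; 0% = median of DMSO wells and 100% = positive control at its reference dose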
TIM10 inh: growth inhibitors of isogenic TIM10 control yeast, primary screen, counter-screen for tim10-1 yeast inhibitor project, luminescence, uHTS | 1.4% of 330,000 active | S. cerevisiae TIM10 strain growth, BacTiter-Glo luminescence, 24 h | inhibition, % at 10 µM | AID 463195, 2010;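 active = inhibition of 40% or more at the single tested concentration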;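 note: wild-type TIM10 isogenic control strain grown at permissive 25 °C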
tim10-1 inh: growth inhibitors of tim10-1 mutant yeast, primary screen, luminescence, uHTS | S. cerevisiae tim10-1 ts strain growth, BacTiter-Glo, 24 h | inhibition, % at 20 µM | 2.2% of 330,000 active;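 active = inhibition of at least 40%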;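 note: mutant grown at 25 °C; 0% = DMSO wells with yeast and 100% = wells holding no yeast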
tim23-1 inh: growth inhibitors of tim23-1 mutant yeast, primary screen, luminescence, uHTS; 1.3% of 330,000 active; AID 463212, 2010; S. cerevisiae tim23-1 growth, BacTiter-Glo luminescence, 24 h; inhibition, % at 20 µM;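 active = growth inhibition of the mutant yeast at or above 50%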;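 note: temperature-sensitive mutant grown at 25 °C; plate controls were DMSO-treated mutant yeast for no effect and medium wells lacking yeast for full effect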
PfHsp90 yeast 2: growth inhibition of PfHsp90-expressing yeast, primary screen, antimalarial PfHsp90 inhibitor project, S. cerevisiae, BacTiter-Glo luminescence, single point, set 2; BacTiter-Glo ATP, 48 h; yeast lacking PDR1 and PDR3 efflux regulators; AID 504621, 2011; inhibition, % at 9.4 µM; 0.32% of 310,000 active;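 active = every replicate shows inhibition above about 80%, whatever the replicate mean, limit read from the data; inconclusive = mean inhibition reaches the set limit but some replicate falls short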;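 note: 0% = DMSO neutral controls and 100% = 20 µM radicicol positive controls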
NLRP3 yeast inh: NALP3 inflammasome inhibitors in reconstituted yeast, primary screen, luminescence, uHTS; 0.39% of 330,000 active; inhibition, % at 10 µM; AID 2825, 2010; Yeast reconstituted NLRP3/ASC/caspase-1, beta-gal luminescence, 24 h;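 active = inhibition of 50% or more; inactive = inhibition below 50%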;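 note: plate controls were induced DMSO wells for no effect and uninduced yeast grown without galactose for full effect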
* marks the source's active call; other numbers are inactive results; ? = inconclusive; · = no result shown. Shown are actives, neighbours in structure and some others; about 4.5% of the full set was active somewhere.

SMILES | SKKanGAS inh | TIM10 inh | tim10-1 inh | tim23-1 inh | PfHsp90 yeast 2 | NLRP3 yeast inh
CCCCCC(=O)NC(=S)NC1C2CC3CC(C2)CC1C3 (stereo not given) | 83.2* | 37.9 | 31.1 | 39.6 | -23.2 | 27.3
COc1ccc(-c2nnc(NC(=O)C3CCCN3S(=O)(=O)c3cccs3)o2)cc1 (stereo not given) | 56.4* | -12.7 | -3.5 | -6.3 | · | 12.1
Cc1c(C(=O)Nc2ccc(S(=O)(=O)Nc3ncccn3)cc2)oc2ccc(Cl)cc12 | 23.7 | 1.4 | 15.2 | 9.5 | -14.7 | 6.9
C[C@@]12C(=O)N(Cc3ccccc3)CC(=O)N1[C@H](/C=C/c1ccccc1)[C@@H]1C(=O)N(c3ccccc3)C(=O)[C@@H]12 | -1.5 | 6.1 | -4.7 | -2.3 | 11.8 | 14.1
CC(=O)Nc1sc(C)c(C)c1C(=O)OCC(=O)NC(C)c1ccccc1 (stereo not given) | · | 9.6 | 23.0 | 19.8 | 19.7 | 25.8
Cc1ccccc1Nc1c(-c2ccc(N3CCOCC3)cc2)nc2ncccn12 | -13.9 | 7.9 | 12.1 | 25.1 | 6.6 | 12.6
NCCC(=O)NC[C@H]1O[C@@H](n2cnc3c(N)ncnc32)[C@H](O)[C@@H]1O | · | -13.4 | -4.4 | 21.7 | -9.3 | ·
Oc1cccc(Nc2nc(O)c(/C=C3\C=Nc4ccccc43)s2)c1 | · | 18.5 | -1.2 | -6.6 | -18.1 | 11.6
O=C(Oc1cccc(OC(=O)c2ccco2)c1)c1ccco1 | -0.1 | -10.1 | -8.8 | 8.0 | -5.3 | 14.6
Cc1ccc(C2C(/C=C3/SC(=S)NC3=O)=C(c3cccs3)Oc3ccccc32)cc1 (stereo not given) | 112.5* | 16.7 | 26.8 | 23.0 | -6.7 | 7.6
Cc1ccc(CSc2ncnc3c2cnn3Cc2ccccc2)cc1 | 64.8* | 0.5 | 3.2 | -6.1 | 6.0 | 27.1
Cc1cc(C)n(CC(=O)NC2C(=O)N3C(C(=O)O)=C(CSc4nnc(C)s4)CSC23)n1 (stereo not given) | · | 12.4 | -1.9 | 14.0 | -2.4 | 26.6
O=C(Nc1nnc(-c2ccc3c(c2)CCCC3)o1)c1ccc(Cl)cc1Cl | 96.0* | 18.4 | 28.1 | 35.3 | 104.6* | 23.6
O=C(O)CN1C(=O)/C(=C\c2cc(Br)ccc2OCc2ccccc2F)SC1=S | 68.1* | 0.9 | 31.5 | 36.8 | -11.0 | 7.5
Cc1ccc2nc(-c3ccccn3)c(NC3CCCC3)n2c1 | 96.3* | 16.5 | 30.2 | 23.3 | -9.2 | 24.1
CCCNC(=O)c1ccc(N2CCC3(CC2)CC(c2ccccc2)=NO3)c(NC(=O)c2ccco2)c1 | 49.8* | 16.7 | 28.6 | 25.7 | 0.3 | -0.9
Cc1ccc(Nc2c(-c3ccccn3)nc3cccc(C)n23)cc1 | 101.6* | 22.0 | -35.1 | 40.9 | -9.8 | 43.6
O=C(N/N=C/c1ccccc1[N+](=O)[O-])c1ccncc1 | 2.3 | -11.3 | 17.3 | 4.8 | -4.4 | 5.3
C=C(C)COc1ccc(-c2n[nH]c(C)c2-c2ccc(Br)cc2)c(O)c1 | 98.8* | 29.2 | -41.5 | 47.7 | -11.5 | 13.8
COc1ccc(NC2=C(NCCO)C(=O)c3ccccc3C2=O)cc1 | 10.9 | 13.9 | 30.5 | 19.9 | 13.0 | 8.7
COc1ccc2[nH]c3c(=O)n(/N=C/c4ccc(OC)c(CN5CCCC5)c4)c(C)nc3c2c1 | 72.3* | 4.9 | 22.3 | 14.2 | -8.2 | -1.0
COc1cc(N2N=C(c3ccccc3)CC2c2ccccc2)c(C=O)cc1C=O (stereo not given) | 55.0* | 3.3 | 15.1 | 9.5 | 11.4 | 9.1
CCC(=O)Nc1nc2ccccc2n1Cc1ccc(Cl)cc1 | 62.1* | 16.1 | 7.9 | 4.5 | 8.0 | 23.1
COc1ccc(NS(=O)(=O)c2ccc(O)c(NC(=O)c3cc4c(C)nn(-c5ccc(F)cc5)c4s3)c2)cc1 | 108.6* | 22.6 | 26.2 | 3.0 | -30.8 | 13.8
CC(C)(C)c1cc(Cl)c(O)c(NC(=S)NC(=O)c2cccnc2)c1 | 81.6* | 19.9 | 9.5 | 4.1 | -8.4 | 7.7
SMILES | SKKanGAS inh | TIM10 inh | tim10-1 inh | tim23-1 inh | PfHsp90 yeast 2 | NLRP3 yeast inh
O=C(O)CCn1cc(/C=C\C(=O)c2ccc(Cl)cc2)c(-c2cccc(Br)c2)n1 | 79.2* | 17.1 | 26.7 | 28.6 | -33.7 | 0.1
Cc1cccc(C(=O)OCC(=O)NCc2cccs2)c1 | -11.5 | 8.0 | 19.8 | 26.7 | -3.9 | 31.8
COc1ccc(NC(=O)Nc2cccc3c2O[C@@H](CN(C)CC2CCCCC2)[C@@H](C)CN([C@H](C)CO)C3=O)cc1 | · | -2.2 | -5.7 | 15.2 | -4.5 | 0.4
Cn1c(SCC(=O)NCC2CCCO2)nnc1-c1ccco1 (stereo not given) | · | 0.8 | -10.4 | -10.9 | -6.1 | 10.8
CCn1ccnc1CN1CCc2c([nH]c3ccccc23)C1C1CCCCC1 (stereo not given) | 78.5* | 13.1 | 19.3 | 4.5 | -9.4 | 4.5
O=C1/C(=C\c2ccc(Br)o2)Cc2ccccc21 | -2.6 | 20.0 | 14.2 | 26.9 | 27.4 | -7.6
CCn1c(CNc2ccc(Cl)cc2)nnc1SCCN1CCCCC1 | 9.6 | -14.7 | -4.5 | 9.1 | -0.7 | -7.8
Cc1ccc(NC(=O)[C@@]2(CC(=O)O)CC(/C=C/c3ccccc3)=NO2)c(C)c1 | -1.5 | 11.7 | -4.9 | 2.3 | -9.5 | 4.6
COc1ccc(-c2nc(C3CCCCC3)c3cc(OC)ccc3n2)cc1 | 6.7 | -6.2 | 8.3 | 4.8 | 3.1 | 22.2
O=C(O)c1ccccc1NC(c1ccccc1)c1ccc2cccnc2c1O (stereo not given) | · | · | · | · | 121.1* | ·
CCc1sc(N(C(=O)Cc2ccccc2)c2ccc(F)cc2)nc1-c1ccccc1 | 55.0* | 22.9 | 29.7 | 19.2 | 8.2 | 14.4
CCOc1ccc(/C=N/NC(=S)NC2CC3C=CC2C3)cc1 (stereo not given) | 64.2* | 20.3 | 14.1 | 7.7 | 6.1 | 0.1
NCCCn1c(C(=O)c2ccc(Cl)cc2)c2ccc([N+](=O)[O-])cc2[n+]1[O-] | 13.5 | 7.6 | 12.7 | 17.2 | -31.2 | 26.1
Cc1nnc(SCC2=C(C(=O)O)N3C(=O)C(NC(=O)c4cccc(F)c4F)C3SC2)s1 (stereo not given) | 120.3* | 1.7 | -2.8 | 7.9 | -3.2 | 13.9
c1ccc(N2N=C(c3cccs3)CC2c2ccco2)cc1 (stereo not given) | 64.7* | 4.2 | 19.2 | 8.3 | 1.5 | 5.2
COC(=O)c1ccc(NC(=O)Nc2ccc([N+](=O)[O-])cc2)cc1 | 50.8* | -21.1 | -15.4 | -14.2 | -0.1 | 26.7
O=C(CCc1ccccc1)Nc1nnc(-c2ccc3c(c2)CCCC3)o1 | 85.2* | 9.8 | 16.3 | 18.7 | -1.2 | 1.5
Cc1ccc(N2C(=O)C3C4C=CC(CNC(=S)Nc5ccc(Cl)cc5)(O4)C3C2=O)cc1 (stereo not given) | 9.6 | 31.4 | 35.3 | 15.3 | 105.2* | 18.9
O=C(N/N=C/c1cc(O)ccc1Br)c1cccnc1 | 110.8* | 3.3 | -14.3 | 46.9 | -6.9 | 8.6
O=C(COC(=O)c1cccs1)Nc1ccc(F)c(F)c1 | · | -0.2 | -2.8 | 14.9 | -21.6 | 23.3
O=[N+]([O-])c1cccc(/C=C/c2ccccn2)c1 | 1.5 | 13.2 | 16.4 | 13.2 | -10.3 | 24.3
